Experimental findings from PMC12431657, “Discovery and mechanistic insights of dibenzoylmethane as a broad spectrum inhibitor of coronavirus” (PLOS Pathogens, 2025) are described below.

The test system of the test is HCoV-229E. More on the design: species or system Huh-7; HTS, protection from HCoV-229E induced cell death, luminescent cell viability (CellCounting-Lite 2.0), inhibition rate.

Read-outs that look alike come from different tables or passages of the source. Hit rate of the full screen: of about 3,300 compounds, about 95 (3%) showed an effect of 50% or more. The sample as a whole holds a higher share of strong results than the screen did.

With `C[C@]12CC[C@H](O)C[C@@H]1CC[C@@H]1[C@@H]2CC[C@]2(C)C(=O)CC[C@@H]12` [Epiandrosterone], where the note is “24 h, 10 µM; inhibitor”, the “229E Inhibition rate” value is listed as 29.3%. The same measure, in the same setting: for `C[C@]12CC[C@@H](O)C[C@H]1CC[C@@H]1[C@@H]2CC[C@]2(C)C(=O)CC[C@@H]12` [Etiocholanolone] the value was 13.1%. Still for that read-out and setting: for `C[C@]12CC[C@@H](O)C[C@@H]1CC[C@@H]1[C@@H]2CC[C@]2(C)C(=O)CC[C@@H]12` [Androsterone] the value was 52.3%. As to `COc1cc2cc(c1Cl)N(C)C(=O)C[C@H](OC(=O)C(C)C)[C@]1(C)O[C@@H]1[C@H](C)[C@@H]1C[C@@](O)(NC(=O)O1)[C@H](OC)/C=C/C=C(\C)C2` [Ansamitocin P-3], the “229E Inhibition rate” value (24 h, 10 µM; inhibitor) is 22.8%. On to `CN(C)NC(=O)CCC(=O)O` [Daminozide], for which the “229E Inhibition rate” value (24 h, 10 µM; inhibitor) is 12.3%. As to `NC(=O)Cc1ccccc1` [2-Phenylacetamide], under “24 h, 10 µM; inhibitor”, the “229E Inhibition rate” value is listed as 20.1%. Consider `NC(=O)NCCCC[C@H](N)C(=O)O` [L-Homocitrulline], for which the “229E Inhibition rate” value (24 h, 10 µM; inhibitor) stood at 20.7.

With `CC(C)(C)[C@]1(O)C[C@@H]2OC(=O)C[C@@]23C(=O)O[C@@H]2OC(=O)[C@H](O)[C@]213` [Bilobalide], the “229E Inhibition rate” value (24 h, 10 µM; inhibitor) is recorded as 54.8%.

Consider `C/C=C/C#CC#C/C=C/c1ccco1` [Atractylodin], for which the “229E Inhibition rate” value (24 h, 10 µM; inhibitor) amounted to 10.3%. For the molecule `C[C@@H]1CC[C@@]2(OC1)O[C@H]1[C@@H](O)[C@H]3[C@@H]4CC[C@H]5C[C@@H](O[C@@H]6O[C@H](CO)[C@H](O[C@@H]7O[C@H](CO)[C@@H](O)[C@H](O[C@@H]8OC[C@@H](O)[C@H](O)[C@H]8O)[C@H]7O[C@@H]7O[C@H](CO)[C@H](O)[C@H](O[C@@H]8O[C@H](CO)[C@@H](O)[C@H](O)[C@H]8O)[C@H]7O)[C@H](O)[C@H]6O)[C@H](O)C[C@]5(C)[C@H]4CC[C@]3(C)[C@H]1[C@@H]2C` [Digitonin], for the setting “24 h post infection, 1 h compound pre-incubation; 10 µM; inhibitor”, the “229E Inhibition rate” value was 13.7%. `CCN1C[C@]2(C)CC[C@H](OC)[C@@]34C1[C@]1(OCO[C@@]15C[C@H](OC)[C@H]1C[C@]3(O)[C@@H]5[C@H]1OC)[C@@H](OC(C)=O)[C@H]24` [Deltaline]: the “229E Inhibition rate” value (24 h, 10 µM; inhibitor) was determined as 2.6%. On the same count and under the same terms, for `CN1Cc2c(ccc3c2OCO3)[C@@H]2[C@H]1c1cc3c(cc1C[C@@H]2O)OCO3` [Chelidonine] the value was 12.4%; for `CO[C@H]1C[C@H](O[C@H]2CC[C@]3(C)[C@H]4CC[C@]5(C)[C@@H](C6=CC(=O)OC6)CC[C@]5(O)[C@@H]4CC[C@]3(O)C2)O[C@H](C)[C@H]1O[C@@H]1O[C@H](CO)[C@@H](O)[C@H](O)[C@H]1O` [Periplocin], 25; for `CO[C@@H]1C[C@H](O[C@H]2CC[C@@]3(C)[C@H](CC[C@@]45O[C@@]46CC[C@H](C4=CC(=O)OC4)[C@@]6(C)CC[C@H]35)C2)O[C@H](C)[C@@H]1O` [Adynerin], 9.5%. As to `C[C@H]1O[C@@H](O[C@H]2CC[C@@]3(C)[C@H](CC[C@@H]4[C@@H]3C[C@@H](O)[C@]3(C)[C@@H](C5=CC(=O)OC5)CC[C@]43O)C2)C[C@H](O)[C@@H]1O[C@H]1C[C@H](O)[C@H](O[C@H]2C[C@H](O)[C@H](O[C@@H]3O[C@H](CO)[C@@H](O)[C@H](O)[C@H]3O)[C@@H](C)O2)[C@@H](C)O1` [Deslanoside], the “229E Inhibition rate” value (24 h, 10 µM; inhibitor) came to 55.1. As to `CC(C)=CCCC1=CC(=O)c2c(O)ccc(O)c2C1=O` [Deoxyshikonin], for the setting “24 h, 10 µM; inhibitor”, the “229E Inhibition rate” value was determined as 9.8%. The same measure, in the same setting: to `CC1(C)[C@H]2O[C@H]2[C@H]2[C@](C)(O)[C@@H]3CC[C@@H]4[C@@H](O)[C@@]3(C[C@@H](O)[C@@]21O)C[C@@]4(C)O` [Rhodojaponin III] belongs 46.8%.

In the case of `CC(C)[C@@H]1NC(=O)[C@H](C)OC(=O)[C@@H](C(C)C)NC(=O)[C@@H](C(C)C)OC(=O)[C@H](C(C)C)NC(=O)[C@H](C)OC(=O)[C@@H](C(C)C)NC(=O)[C@@H](C(C)C)OC(=O)[C@H](C(C)C)NC(=O)[C@H](C)OC(=O)[C@@H](C(C)C)NC(=O)[C@@H](C(C)C)OC1=O` [Valinomycin], for the setting “24 h, 10 µM; inhibitor”, the “229E Inhibition rate” value amounted to 90.8%.

On to `COC1=CC(=O)O[C@@H](/C=C/c2ccccc2)C1` [(+)-Kavain], for which the “229E Inhibition rate” value (24 h, 10 µM, inhibitor) is 9.8%. Take `COC(=O)[C@]12OC[C@]34[C@H]([C@@H](O)[C@@H]1O)[C@@]1(C)CC(=O)C(O)=C(C)[C@@H]1C[C@H]3OC(=O)[C@H](OC(=O)/C=C(\C)C(C)(C)OC(C)=O)[C@@H]24` [Bruceantinol]: for the setting “24 h, 10 µM; inhibitor”, the “229E Inhibition rate” value came to 0%.
